# Reference: PubChem BioAssay AID890 (National Center for Advancing Translational Sciences (NCATS), 2007)
# Activity calls are given as the source filed them. Calls follow the shape of the dose curve; as a rule, active = well fitted activation curve with a large enough effect; inactive = flat fitted curve, though single readings scatter.
# Experiment: Confirmation Concentration-Response Assay for Epigenetic Modulators
# Conditions: murine C127i cells, silenced GFP reporter derepression, imaging
# Description: NIH Molecular Libraries Screening Centers Network [MLSCN] NIH Chemical Genomics Center [NCGC] MLSCN Grant: 1 X01 MH079860-01 Assay Provider: Elisabeth D. Martinez, University of Texas SW Medical Center NCGC Assay Overview: The Locus Derepression assay detects the derepression of a GFP reporter that is stably integrated in a region of the genome of murine c127i mammary cells that is presumably silenced. GFP transcription in this construct is controlled by a CMV promoter, which normally is strong and constitutively active. However, this line was selected for lack of constitutive expression of the GFP protein. GFP production can be induced by incubating the cells with histone deacetylase or DNA methyltransferase inhibitors. Compounds that cause derepression of the locus to express GFP are identified by enumerating GFP positive cells using a laser-scanning microplate cytometer.
# NCGC Assay Protocol Summary: Two hundred and fifty cells in 5 uL per well were dispensed into black, clear-bottom 1536-well plates. Twenty-three nL compound was transferred to the assay plate and cells were incubated 30 hours at 37 C. […]
smiles,measurement,value
CN1CSC(=S)N(C)C1,Potency,7.95 µM (active)
